Experimental data: PubChem BioAssay (EPA / NIEHS)
Records with an inconclusive call do not appear. Active and inactive are the calls of the source. How the source made its calls, unless noted: active means hit-call score of the fitted dose curve at least 0.9, where 1 is the maximum; inactive means score below 0.9.

Experiments:
[1] = CCTE_Harrill_HTTr_CellCount_MCF7: CCTE's Cell Proliferation Assessment for the High-Throughput Transcriptomics (HTTr) Platform, Harrill Lab (AID 2284012; active means hit-call score of the fitted dose curve at least 0.9, where 1 is the maximum;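 further: count of Hoechst-stained nuclei per well by high-content imaging in MCF-7 cells; cells exposed to compound for six hours; intended direction is loss of nuclei count meaning fewer cells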)
Method in brief: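 Chemicals in eight-point dilution series are added to MCF-7 cells for six hours, nuclei are stained with Hoechst and imaged, and per-well nuclei counts are fitted in both directions relative to DMSO controls.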

[2] = CCTE_Shafer_MEA_acute_burst_number: CCTE's Neural Acute Assay for Single-Electrode Bursts, Shafer Lab (AID 2284013)
Method in brief: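 Primary rat cortical neurons on 16-electrode MEA wells, treated on DIV 13 or 15 with compound at 0.03-40 uM. Single-electrode burst count from 40-min recordings at 37 C before and after exposure; percent change from baseline per well, DMSO negative control.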

[3] = CCTE_Shafer_MEA_acute_burst_duration_mean: CCTE's Neural Acute Assay for Mean Burst Duration, Shafer Lab (AID 2284014);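 further: hits are decreases in mean burst duration relative to DMSO controls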
Method in brief: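 Rat primary cortical neurons on 48-well MEA, treated at DIV 13 or 15 with 0.03-40 uM in at least 3 wells. Value is percent change in mean burst duration, comparing 40 min recordings at 37 C before and during exposure.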

[4] = CCTE_Shafer_MEA_acute_per_burst_spike_number_mean: CCTE's Neural Acute Assay for Average Number of Spikes Per Burst, Shafer Lab (AID 2284015);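 further: hits are decreases in mean spikes per burst versus baseline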
Method in brief: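 We recorded spontaneous network firing of rat cortical neurons for 40 min before and 40 min during exposure to compound at 0.03-40 uM, at 37 C. Spikes were detected adaptively at 8x rms noise, and the change in average spikes per burst was fitted against DMSO.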

[5] = CCTE_Shafer_MEA_acute_interburst_interval_mean: CCTE's Neural Acute Assay for Mean Interburst Interval, Shafer Lab (AID 2284016);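 further: percent change of mean interburst interval versus each well's own pre-dose baseline; curves fitted for decrease in interburst interval relative to DMSO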
Method in brief: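 MEA recording of spontaneous network bursting in primary rat cortical cultures; mean interburst interval was compared before and after a 40-min compound exposure (0.03-40 uM) and expressed as percent change, relative to DMSO.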

[6] = CCTE_Shafer_MEA_acute_burst_percentage_std: CCTE's Neural Acute Assay for Standard Deviation of Burst Percentage, Shafer Lab (AID 2284018);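 further: fitted in the negative direction so actives lower burst percentage SD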
Method in brief: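 Rat primary cortical neurons on 48-well MEAs, DIV 13 or 15, 37 C. 40-min baseline then 40-min recording with compound (0.03-40 uM); well-level SD of per-electrode burst spike percentage, expressed as percent change from baseline.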

[7] = CCTE_Shafer_MEA_acute_per_network_burst_spike_number_mean: CCTE's Neural Acute Assay for Average Number of Spikes in a Network Burst, Shafer Lab (AID 2284019);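 on AC50: curve fitted for loss of signal so actives reduce spikes per network burst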
Method in brief: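 Rat primary cortical neurons on 48-well MEA at DIV 13 or 15, 37 C; compounds 0.03-40 uM, at least three wells each. 40-min baseline then 40-min exposure recording; percent change in mean spikes per network burst.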

[8] = CCTE_Shafer_MEA_acute_per_network_burst_spike_number_std: CCTE's Neural Acute Assay for Standard Deviation of Number of Spikes in a Network Burst, Shafer Lab (AID 2284020);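 further: fitted for decrease in spike-number SD versus DMSO so actives lower it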
Method in brief: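 Rat primary cortical neurons on 48-well MEA (16 electrodes/well), treated DIV 13 or 15 at 0.03-40 uM, ≥3 wells per compound. 40 min recordings at 37 C before and after dosing; value is percent change in network-burst spike-number SD, negative direction vs DMSO.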

[9] = CCTE_Shafer_MEA_acute_per_network_burst_electrodes_number_mean: CCTE's Neural Acute Assay for Mean Number of Electrodes in a Network Burst, Shafer Lab (AID 2284021);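 further: curves fitted for decreases only so hits reduce electrodes per burst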
Method in brief: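 Percent change from baseline was computed as mean electrode count per network burst, comparing 40 min recordings before and during compound (0.03-40 uM) exposure. Cultures were rat cortical neurons at DIV 13 or 15, recorded on MEAs at 37 C with an adaptive 8x rms threshold.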

[10] = CCTE_Shafer_MEA_acute_network_burst_percentage: CCTE's Neural Acute Assay for Percentage of Network Bursts, Shafer Lab (AID 2284022);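 further: curves fitted for loss so actives lower network burst percentage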
Method in brief: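 Network burst percentage (spikes in network bursts divided by total spikes) recorded at 37 C over 40 min baseline and 40 min after compound, 0.03-40 uM, in rat cortical cultures at DIV 13 or 15. Analysed as percent change from baseline versus DMSO.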

Measured: AC50

Oc1ccc(Cc2ccc(O)cc2)cc1
active: [2] 3 nM | [4] 25300 nM
inactive: all other assays above

CC1(C)[C@H](C(=O)O[C@H](C#N)c2cccc(Oc3ccccc3)c2)[C@@H]1/C=C(\Cl)C(F)(F)F
active: [3] 761 nM | [4] 679 nM | [5] 1290 nM | [7] 553 nM | [8] 427 nM | [9] 818 nM | [10] 551 nM
inactive: [1] | [2] | [6]

O=[N+]([O-])c1ccccc1O
inactive: [1]

N#Cc1cccnc1
not listed: [1]
inactive: all other assays above

CS(=O)(=O)c1ccc(C(=O)C2C(=O)CCCC2=O)c(Cl)c1COCC(F)(F)F
inactive: all assays above

O=[N+]([O-])c1ccc(Cl)c([N+](=O)[O-])c1
inactive: [1]

CC(C)[C@@H](Nc1ccc(C(F)(F)F)cc1Cl)C(=O)OC(C#N)c1cccc(Oc2ccccc2)c1 (stereo not given in full)
inactive: [2]
active: [3] 841 nM | [4] 840 nM | [5] 2120 nM | [6] 1280 nM | [7] 415 nM | [8] 289 nM | [9] 310 nM | [10] 564 nM

O=c1[nH]c2ccccc2n1C1CCN(CCCC(c2ccc(F)cc2)c2ccc(F)cc2)CC1
active: [1] 94700 nM

O=C(O)C1(c2ccc3c(c2)OC[C@H](Cc2ccc(-c4ccccc4)cc2)[C@H]3O)CCCC1
inactive: [1]

O=C(Cc1ccccc1)OCCc1ccccc1
inactive: all assays above

O=C(O)COc1cc(Cl)c(Cl)cc1Cl
inactive: [1]

CCOP(=S)(OCC)OP(=S)(OCC)OCC
inactive: [1]

CCCCCCCCCCCCc1cccc(S(=O)(=O)O)c1
not listed: [1]
inactive: all other assays above

N#CCCC(Br)(C#N)CBr (stereo not given)
inactive: [1]

CCCCOC(=O)COC(=O)c1ccccc1C(=O)OCCCC
active: [2] 10.5 nM
inactive: all other assays above

O=C(O)COc1ccc(Cl)cc1
inactive: [1]

CCOC(=O)c1ccccc1S(=O)(=O)NC(=O)Nc1nc(Cl)cc(OC)n1
inactive: [1]

CCOP(=S)(OCC)O/N=C(\C#N)c1ccccc1
inactive: [1]

Oc1cc(Cl)c(Cl)cc1Cl
active: [6] 32600 nM
inactive: all other assays above

OCCCCO
not listed: [1]
inactive: all other assays above

Cc1cc(C(F)(C(F)(F)F)C(F)(F)F)ccc1NC(=O)c1cccc(I)c1C(=O)NC(C)(C)CS(C)(=O)=O
active: [2] 1390 nM | [4] 20700 nM | [7] 5870 nM
not listed: [1]
inactive: all other assays above

CN(C)C(=S)S
not listed: [1]
inactive: all other assays above

Brc1c(Br)c(Br)c(Oc2c(Br)c(Br)c(Br)c(Br)c2Br)c(Br)c1Br
inactive: [1]

CC(C)(C)c1ccccc1O
active: [6] 31800 nM
inactive: all other assays above

C1CCC(C2CCCCC2)CC1
inactive: [1]

O=S1(=O)OC(c2cc(Br)c(O)c(Br)c2)(c2cc(Br)c(O)c(Br)c2)c2ccccc21
inactive: [1]

CCOC(=O)CCN(SN(C)C(=O)Oc1cccc2c1OC(C)(C)C2)C(C)C
inactive: [1]

Clc1cccc(Cl)c1Cl
inactive: all assays above

O=C1C[C@@H]2OCC=C3CN4CC[C@]56c7ccccc7N1[C@H]5[C@H]2[C@H]3C[C@H]46
inactive: [1]

Cc1ccccc1OP(=O)(Oc1ccccc1C)Oc1ccccc1C
active: [3] 21700 nM | [4] 27800 nM | [5] 23500 nM | [6] 24200 nM
not listed: [1]
inactive: all other assays above

CC(O)(CS(=O)(=O)c1ccc(F)cc1)C(=O)Nc1ccc(C#N)c(C(F)(F)F)c1 (stereo not given)
inactive: [1]

C[CH2][Hg][S]c1ccccc1C(=O)O
active: [1] 50000 nM
